# Shown is part of a subset that was picked to be rich in hits.
# Vaccinia Venus = vaccinia inhibition (Venus reporter); Vaccinia virus Venus reporter expression, fluorescence; Potency, µM (doses to about 36.5 µM), actives largely listed as inhibitors; 330,000 tested, 0.46% active; AID 720580; calls by dose curve; tested in A549 cells; further: nearly all actives have a fitted effect of over 30% in size
# VACV mCherry inh = vaccinia inhibition (mCherry reporter); Vaccinia virus mCherry reporter infection, fluorescence; Potency, µM (top dose mostly 36.5 µM), hits mostly inhibitors; 310,000 tested, 0.63% active; AID 720579; calls by dose curve; tested in A549 cells; further: nearly all actives have a fitted effect of over 35% in size
# CHX counter = affects cycloheximide protein synthesis inhibition readout, counter-screen | cell reporter, cycloheximide protein synthesis inhibition counterscreen | 300,000 tested, 12% active | AID 2314 | max response, %; in the data active means max response mostly above about 13%, no sharp cut-off; inactive means mostly below about 14%; further: read at 38.3 µM for the half of the compounds with a filed dose
# LASV entry inh = inhibitors of Lassa virus binding or cell entry | Lassa virus pseudotype entry inhibition, cell reporter | 300,000 tested, 1.2% active | Potency, µM (top dose mostly 37.9 µM), hits mostly inhibitors; calls by dose curve; tested in HEK293 cells; further: nearly all actives have a fitted effect of over 50% in size
# Marburg entry inh = inhibitors of Marburg virus binding or cell entry. 300,000 tested, 1.8% active. Potency, µM (doses to about 37.8 µM), actives largely listed as inhibitors. AID 540276. Marburg virus pseudotyped entry inhibition, cell reporter; calls by dose curve; tested in HEK293 cells
# Shiga toxin inh = Shiga toxin inhibition; AID 2315; inhibition, % at 38.7 µM; Vero cells, Shiga toxin protein synthesis inhibition reporter; 290,000 tested, 9.2% active; in the data active means inhibition mostly above about 28%, no sharp cut-off; inactive means mostly below about 43%
# A number is an active result; - = inactive; ? = inconclusive; . = no result given; + = active, no number.
SMILES,Vaccinia Venus,VACV mCherry inh,CHX counter,LASV entry inh,Marburg entry inh,Shiga toxin inh
CCCCC(=O)Nc1cccc(-c2nc3ccccc3s2)c1,-,-,.,?,?,.
O=C(O)C1CCC1C(=O)Nc1nc(-c2ccc(Cl)s2)cs1 (stereo not given),.,.,-,.,.,-
O=C(c1ccc2[nH]ccc2c1)N1CCOc2ccc(CN3CCN(c4ccccn4)CC3)cc2C1,-,?,.,.,.,.
CCCc1nc2cccnc2n1C1CCN(C(=O)Cn2nccc2C)CC1,-,-,.,.,.,.
c1cc2c(cc1NC1=NCCO1)CCCC2,3.98µM,?,.,-,?,.
O=C(COC(=O)C1CC2C=CC1C2)NCCc1ccccc1 (stereo not given),-,-,20.4,-,-,-
O=C(Nc1ccccc1NC(=O)NC1CCCCC1)NC1CCCCC1,.,.,27.2,13µM,4.61µM,-
CCOC(=O)N1CCN(C(=O)CCSc2ccc(Cl)cc2)CC1,.,.,-,?,?,-
Cc1ccccc1NC(=O)OCc1cn(-c2ccc(Cl)cc2)nn1,.,.,-,-,-,-
COc1ccc(NC(=O)c2cc3ccccc3oc2=O)cc1,-,-,.,.,.,.
CC(NC(=S)Nc1ccc(F)cc1)C(c1cccs1)N1CCOCC1 (stereo not given),-,-,-,.,.,-
CN(C(=S)Nc1cccnc1)c1ccc(O)cc1,-,-,-,-,-,23.1
Cn1nccc1C(=O)NC(=S)Nc1sc2c(c1C#N)CCCCC2,-,-,-,?,-,-
O=C(CSc1nc2ccccc2o1)NCC(=O)c1ccccc1,-,.,-,-,-,-
CCc1ccc(CNc2ncnc3c2nc2n3CCCC2)cc1,-,-,.,-,.,.
N#C/C(=C\c1c(Cl)cccc1Cl)c1nc2ccccc2[nH]1,-,-,14,?,?,-
O=C(Cn1cnc2c(NCc3ccccc3)ncnc21)NCCc1cc2ccccc2[nH]1,-,-,.,.,.,.
CCc1ccc(C(=O)c2cn(CC(=O)Nc3ccc4c(c3)OCCO4)c3ccc(CC)cc3c2=O)cc1,-,-,.,-,-,.
O=C(Nc1scc(-c2ccccc2)c1C(=O)O)c1ccco1,-,-,30.9,-,-,62.9
CCCC1NC(=O)c2cccnc2-n2c1nc1ccc(Cl)cc1c2=O (stereo not given),-,-,.,.,.,.
Oc1ccccc1/C=N/NC(=S)NC1CC2CC1C1C=CCC21 (stereo not given),?,?,53.2,?,?,48.8
COCC(=O)N(C)c1nnc(-c2ccccn2)s1,-,-,41,?,-,57
COc1ccc(CN(C)C(=O)C(Cc2ccccc2)NC(=O)c2ccccc2)c(OC)c1 (stereo not given),-,-,.,-,?,.
CCCn1c(CCC(=O)Nc2ccc(OCC)cc2)nc2cccnc21,-,-,.,-,-,.
O=C(N/N=C/c1ccc[nH]1)c1ccc(COc2cccc3cccnc23)cc1,?,1.6µM,34,?,?,-
SMILES,Vaccinia Venus,VACV mCherry inh,CHX counter,LASV entry inh,Marburg entry inh,Shiga toxin inh
CCOC(=O)c1c(C)[nH]c(C2=NNC(=Nc3ccc(OCC)cc3)SC2)c1C,-,-,12.6,?,?,-
CCC(=O)Nc1ccc(Cl)c(-c2nc3ncccc3o2)c1,-,-,-,-,-,.
COc1cc(C(C(=O)NC2CCCC2)N(C(=O)c2snc(C(N)=O)c2N)C2CCCC2)cc(OC)c1OC (stereo not given),-,-,-,-,-,-
O=C(CSc1ccc(F)cc1)NC12CC3CC(CC(C3)C1)C2,-,-,37.4,-,?,-
COc1cc(-c2cc(NC=O)c3ncc(-c4ccc(C(C)=O)cc4)n3c2)ccc1O,11.2µM,10µM,.,.,.,.
Cc1ccc(C)c(N2N=C(C(=O)Nc3nccs3)CCC2=O)c1,-,-,-,-,-,-
CCc1ccc(CN(Cc2cccnc2)C(=O)/C=C/c2ccc(OC)cc2)cc1,-,-,25.0,-,?,34.0
Cc1nn(-c2ccccc2)c2c1C(c1ccco1)C(C#N)=C(N)O2 (stereo not given),-,-,40,-,-,55
C/C(=N/Nc1ccccc1C(=O)O)c1cccs1,-,-,20,?,-,-
C/C(=N\NC(=O)COc1ccccc1)c1ccc(O)cc1,-,-,-,.,-,-
COc1ccc(N2CCN(c3ncccc3C#N)CC2)cc1,-,-,10.9,?,?,-
CN(C)CCCN(Cc1cc2cc3c(cc2[nH]c1=O)OCO3)C(=S)Nc1ccccc1,-,-,-,?,?,30.5
COc1ccc(C(=O)NC(=S)NNC(=O)Cc2cccs2)cc1,.,.,18,-,-,55
COc1cccc(-c2ncnn2-c2sc3c(c2C#N)CCCCC3)c1OC,-,-,.,-,.,.
O=C(N/N=C/c1ccccc1C(=O)O)c1ccc(COc2cccc3cccnc23)cc1,-,-,-,-,?,-
Cc1ccc(C2/C(=C(\O)c3cnn(-c4ccccc4)c3C)C(=O)C(=O)N2CCN(C)C)o1 (stereo not given),-,-,-,-,?,-
O=C(Nc1nnc(Cc2ccccc2)s1)c1ccco1,-,-,-,?,-,-
O=C(Nc1ccccn1)c1ccccc1,-,-,.,-,?,.
O=C(Nc1nc2ccccc2s1)c1cc(-c2ccccc2)nn1-c1ccccc1,-,?,26,?,?,24
CC(C)N(Cc1c(O)ccc2c(=O)c(-c3ccc(Cl)cc3)coc12)C(C)C,.,.,17.5,.,.,.
C=CCNC(=O)c1ccc(C(=O)c2ccccc2)cc1,.,.,24,-,-,110
CC(=O)c1ccc(NC(=O)COc2ccccc2C(=O)Nc2ccccc2)cc1,-,-,13,-,?,49
O=C(Nc1ccc(OC(F)F)cc1)c1nc(SCc2ccccc2F)ncc1Cl,-,-,.,.,.,.
C/C(=C\C(=O)c1ccc(Br)cc1)NNC(=O)c1ccc(O)cc1,.,.,27,.,.,50
CC(=O)N1CCc2c(sc(NC(=O)c3ccc([N+](=O)[O-])o3)c2C(N)=O)C1,5.01µM,1.78µM,.,.,.,.
SMILES,Vaccinia Venus,VACV mCherry inh,CHX counter,LASV entry inh,Marburg entry inh,Shiga toxin inh
CCOc1cccc(NC(=O)c2ccc(S(=O)(=O)N(C)C)cc2)c1,-,-,-,.,.,-
Cc1c(C)n(Cc2ccccc2)c2ccc(C(=O)OCCN(C)C)cc12,-,-,29,-,?,-
CCn1c(C)nc2cc(C(=O)N/N=C/c3ccccc3)ccc21,-,-,34.1,-,-,94.2
O=C1c2ccccc2C(=O)N1CCc1nc(-c2ccccn2)no1,.,.,28,-,?,58
CCOc1ccc2nc(NC(=O)CS(=O)(=O)c3ccccc3)sc2c1,-,.,26,-,-,+
Cc1ncc2c(c1CNC(=O)c1ccc3c(c1)OCO3)CCN(C(=O)c1csc3c1CCCC3)C2,-,-,.,.,.,.
O=C(N/N=C/c1c[nH]c2ccccc12)c1cc(-c2ccccc2)n[nH]1,-,?,-,-,-,-
Cc1cccc(N(C(=O)c2csnn2)C(C(=O)NC2CCCCC2)c2ccncc2)c1 (stereo not given),-,-,-,?,-,-

# Bioassay records as filed in PubChem BioAssay.
